PrPC surface inh: cell surface PrPC inhibition, primary TR-FRET screen | TR-FRET read-out | inhibition, % at 13.8 µM | 370,000 tested, 0.43% active | P04156 | AID 720596; in the data active = inhibition above about 24%
PrP UTR inh: inhibition of PrP 5' UTR reporter expression. cell-based PrP 5' UTR mRNA reporter, plate reader. inhibition, % (concentration not given with the values). 340,000 tested, 0.35% active. AID 488862; in the data active = inhibition above about 52%
PfHsp40 rescue: compounds rescuing yeast from Plasmodium falciparum HSP40 toxicity | growth rescue, % at 12.5 µM | S. cerevisiae expressing PfHsp40, growth rescue, ATP luminescence | 340,000 tested, 0.68% active; in the data active = growth rescue above about 28%, passing the limit was not always enough;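 also: yeast W303a lacking pdr1 and pdr3 grown in galactose medium; growth measured after three days at 30 °C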
DUSP3 inh: blocks human VHR1 dual specificity phosphatase. recombinant VHR phosphatase, pNPP absorbance. AID 1654. 290,000 tested, 0.52% active. inhibition, % at 13.3 µM; in the data active = inhibition above about 50%
Target sequence (P51452 whole entry, looked up): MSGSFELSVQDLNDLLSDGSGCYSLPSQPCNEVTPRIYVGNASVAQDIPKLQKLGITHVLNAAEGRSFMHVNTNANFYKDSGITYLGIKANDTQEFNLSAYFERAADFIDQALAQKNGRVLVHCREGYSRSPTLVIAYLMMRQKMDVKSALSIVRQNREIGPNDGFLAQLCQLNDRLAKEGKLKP
MazEF act: activators of E. coli MazEF toxin-antitoxin RNase; FAM/BHQ RNA-DNA oligo cleavage fluorescence, 5 h; activation, % at 20 µM; 350,000 tested, 0.32% active; AID 504720; in the data active = activation above about 50%
Target sequence (P0AE70 whole entry, looked up): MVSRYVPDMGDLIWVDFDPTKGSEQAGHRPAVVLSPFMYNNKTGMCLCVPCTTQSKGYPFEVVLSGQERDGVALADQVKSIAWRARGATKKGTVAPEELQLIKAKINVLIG
BJeLR viability: kills HRASV12-expressing BJeLR cells; AID 1554; inhibition, % (test concentration not listed); BJeLR (HRASV12) viability, CellTiter-Glo ATP luminescence, 48 h; 300,000 tested, 0.17% active; in the data active = inhibition above about 50%
Hits are given with their value; – = inactive; · = no result shown. Rows were chosen to be rich in hits. Some 2.1% of all compounds tested hit in one or more screens of this group.

SMILES | PrPC surface inh | PrP UTR inh | PfHsp40 rescue | DUSP3 inh | MazEF act | BJeLR viability
COc1ccccc1Nc1nc2cc(C)ccc2cc1C#N | – | – | – | – | – | –
C=CCn1c(=O)/c(=C\c2ccccn2)s/c1=C(/C#N)C(=O)NCC1CCCO1 (stereo not drawn) | – | – | – | – | 264 | –
CC(C)C(=O)Nc1c(C(=O)N2CCN(c3ncccn3)CC2)oc2ccccc12 | – | – | – | 52.7 | – | –
CN(C)CCNc1ncnc2c1ncn2[C@H]1CN(CCc2ccccc2)C[C@@H](CO)O1 | – | · | · | · | · | ·
O=C(Nc1ccccc1O)c1ccccc1O | – | – | – | – | – | –
COc1ccc(CNC(=O)N[C@@H](Cc2c[nH]c3ccccc23)C(=O)O)cc1 | – | · | – | – | – | –
Cc1ccc(C)n1-c1ccc(-c2ccn[nH]2)cc1 | – | – | – | – | 91 | –
CCOC(=O)[C@H]1[C@H]2COc3ccc(C)cc3[C@@H]2N2C(=O)[C@@H](C)NC(=O)[C@@]12C | – | – | – | · | – | ·
CC(c1ccon1)N(C)Cc1cn(C)nc1-c1cccc(Cl)c1 (stereo not drawn) | – | – | 78.9 | – | – | –
CCC1=C(OC(=O)N(CC)CC)N2C(=O)OC(=NCc3ccccc3)[C@]2(C)[C@H]2C1=CC[C@H]1C(=O)N(c3ccccc3)C(=O)[C@H]12 | – | – | – | – | – | –
COc1ccc2nc(NC(=S)N(C)C)sc2c1 | – | – | 99 | – | – | –
COC(=O)C1=C(C)N=c2s/c(=C/c3ccoc3)c(=O)n2C1c1ccccc1 (stereo not drawn) | · | – | – | – | 88 | –
CC(=O)C(C(C)=O)c1c(Cl)c(O)c(O)c2c(C(=O)c3ccccc3)coc12 | – | – | 51 | – | – | –
Cc1cccc(NC(=S)NC2CCCC2)n1 | – | – | 113 | – | – | –
CCc1ccccc1OCC(=O)Nc1nc(-c2cccnc2)cs1 | – | – | 237 | – | – | –
COC(=O)[C@@H]1C[C@@]2(c3ccccc3)c3ccccc3N(S(=O)(=O)c3ccccc3)[C@H]2N1C(=O)CNC1CCCCC1 | – | · | · | · | · | ·
Cc1[nH]c2ccccc2c1/C=C/c1nc2ccccc2c(=O)n1-c1ccc([N+](=O)[O-])cc1 | – | – | – | – | 589 | –
Nc1ncnc2c1ncn2[C@@H]1O[C@H](CNCc2ccc(OCc3ccccc3)cc2)[C@@H](O)[C@H]1O | – | – | – | · | – | ·
COC(=O)[C@]12C[C@H](CC(=O)N3CCN(C(=O)c4ccco4)CC3)C(=O)N(Cc3cccc4ccccc34)C1=C[C@H](C(C)C)O[C@@H]2C1CC1 | – | · | · | · | · | ·
Cc1nn(-c2ccccc2)c2sc(C(=O)NCc3ccc(F)cc3)cc12 | – | · | · | · | · | ·
CCOC(=O)c1sc(=S)n(-c2cc(OC)ccc2OC)c1N | – | – | 200 | – | – | –
COc1ccc(/C=N/NC(=O)c2nc(-c3ccccc3)n(-c3ccccc3)n2)cc1 | – | – | – | – | – | –
NC(=O)C1CN(S(=O)(=O)c2ccc(Cl)cc2F)c2ccccc2O1 (stereo not drawn) | – | – | – | – | – | –
CC(C)C(=O)N1CCCC1(C)C(=O)N(C)Cc1cccc2ccccc12 (stereo not drawn) | – | · | · | · | · | ·
Cc1cc(C)nc(N2CCCC(C(=O)NC3CC3)C2)n1 (stereo not drawn) | – | – | – | 53 | – | –
SMILES | PrPC surface inh | PrP UTR inh | PfHsp40 rescue | DUSP3 inh | MazEF act | BJeLR viability
CSCc1nc2scc(-c3ccccc3)c2c(=O)[nH]1 | – | – | – | – | – | –
CCOC(=O)c1ccc(NC(=O)CC2OCCN(CC)C2=O)cc1 (stereo not drawn) | – | – | 53 | – | – | –
COc1ccc(Cn2cc(CN3CC=CS3(=O)=O)nn2)cc1 | – | · | · | · | · | ·
Cc1c(N=Cc2cc(Br)cc(Br)c2O)cccc1C(=O)O | – | – | 59 | – | – | –
O=S(=O)(Nc1ccccc1C(F)(F)F)c1ccc(-c2ccccn2)s1 | – | – | 28 | – | – | –
COc1cc(/C=N/O)ccc1OCc1ccc(Cl)cc1 | – | · | · | – | · | –
Cc1c(Cc2ccccc2)c(=O)n2c([nH]c3ccccc32)c1C#N | – | – | – | – | – | –
Cc1ccc2c(c1)-c1ncc(C(=O)c3cc(Br)ccc3O)cc1CO2 | – | · | · | 56 | · | –
COc1ccc(NC(=O)CN(C)C(=O)c2ccccc2OC)cc1 | – | – | – | 51 | – | –
CCC1=NN(C(=O)c2ccccc2Br)C(O)(c2ccc(Br)cc2)C1 (stereo not drawn) | – | – | – | – | – | –
CCOc1ccccc1NC1=NCC(=O)N1Cc1ccc(F)cc1 | – | – | – | 53 | – | –
COc1ccc2nc(NC(=O)c3cc(C)oc3C)sc2c1 | – | – | – | – | – | –
CCOc1ccc(CNC(=O)CCCn2ccc3cc(S(=O)(=O)N4CCCC4)ccc32)cc1 | – | – | – | – | – | –
CCOC(=O)C1(C(C)(C)CC)CC(CSc2nc3ccccc3[nH]2)OC1=O (stereo not drawn) | – | – | 69 | – | – | –
COC(=O)C1=C(C)NC(C)=C(C(=O)OCC(C)C)C1c1ccccc1[N+](=O)[O-] (stereo not drawn) | – | – | 289 | · | – | –
CC(C)C(c1nnnn1Cc1ccco1)N1CCN(C2CCCC2)CC1 (stereo not drawn) | – | – | – | – | – | –
C/C(=N\NC(=S)NC1CCCCC1)c1c(F)cccc1F | – | – | 45 | – | – | –
Cc1cc(N/N=C/c2ccc(O)c(C)c2O)nc(-c2ccccc2O)n1 | – | – | 73 | – | – | –
CC(C)=CCC/C(C)=C/CNC(=O)C[C@H]1C[C@H](C(=O)N2CCOCC2)[C@@]2(C)c3[nH]c4cc(-c5ccco5)ccc4c3CCN2C1=O | · | – | – | · | – | ·
Nc1cc2c(cc1Br)-c1ccccc1C2=NO | – | – | 47 | · | – | ·
CCCN1C(=O)c2ccccc2NC1c1ccc(Cl)c(Cl)c1 (stereo not drawn) | – | – | – | · | – | –
C[C@H]1CN([C@@H](C)CO)C(=O)CCCn2nncc2CO[C@@H]1CN(C)C(=O)Nc1cccc2ccccc12 | – | · | · | · | – | ·
CC1(C(=O)Nc2ccc3c(c2)OCO3)Cc2c(-c3cccc(C(F)(F)F)c3)ccnc2O1 (stereo not drawn) | – | · | · | · | · | ·
O=c1[nH]c(SCc2ccc(Cl)cc2)nc2ccsc12 | – | · | · | – | – | –
Cc1ccc(C(c2cc(Cl)c3cccnc3c2O)N2CCN(C)CC2)cc1 (stereo not drawn) | · | – | 61 | – | – | –
CCCOc1ccc(C(=O)Nc2ccc(S(=O)(=O)Nc3cc(C)nc(C)n3)cc2)cc1 | – | – | – | 52 | – | –
O=c1c2cc(Cl)ccc2nc(-c2ccc(Cl)c(Cl)c2)n1O | – | – | – | – | – | –
COc1ccc(C2OCCNC3C2C(=O)N(Cc2ccc(OC)cc2OC)C3Cc2ccccc2)cc1 (stereo not drawn) | – | · | · | · | · | ·

Bioassay records as filed in PubChem BioAssay.
